High-throughput results (PubChem BioAssay)
In the library only some 4.1% were active in any assay of this set; here they are far more common.
BoNT F protease: inhibitors of Botulinum neurotoxin F light chain protease; AID 588497; 360,000 compounds, 0.22% hits; inhibition, % at 10 µM; Multiplex microsphere protease cleavage assay, flow cytometry; in the data active = inhibition above about 35%, passing the limit was not always enough; inconclusive = no clear call, values can overlap the other calls
Autofluor counter: flagged as autofluorescent in microsphere protease counterscreen | compound autofluorescence counterscreen, microsphere flow cytometry; stronger effect = higher value | fluorescence intensity (test concentration not listed) | 360,000 compounds, 3.1% hits | AID 624483; in the data active = fluorescence intensity above about 16000; inconclusive = no clear call, values can overlap the other calls
MazEF act: activators of E. coli MazEF toxin-antitoxin RNase; P0AE70; FAM/BHQ RNA-DNA oligo cleavage fluorescence, 5 h; activation, % at 20 µM; 350,000 compounds, 0.32% hits; AID 504720; in the data active = activation above about 50%
VHR inh abs: inhibitors of human VHR1 phosphatase (DUSP3) | recombinant VHR phosphatase, pNPP absorbance | inhibition, % at 13.3 µM | 290,000 compounds, 0.52% hits | AID 1654; in the data active = inhibition above about 50%
Anthrax LF prot: blocks Bacillus anthracis lethal factor protease; P15917; multiplex microsphere protease cleavage assay, LF; AID 588501; 360,000 compounds, 0.12% hits; inhibition, % at 10 µM
BoNT-A LC inh2: BoNT A light chain protease inhibition; inhibition, % at 10 µM; 360,000 compounds, 0.17% hits; multiplex microsphere protease substrate cleavage, flow cytometry
Each line names hits and unclear results; the compound was inactive in the other large screens. Cut-off read from the data, not from the text of the source, unless noted: active = inhibition above about 30%; inconclusive = no clear call, values can overlap the other calls; inactive = below that.

COc1cc(NS(=O)(=O)c2ccc(NC(=O)c3ccco3)cc2)nc(OC)n1	Autofluor counter 17434
CSc1ccc(S(=O)(=O)NCc2ccc(C)cc2)cc1	Autofluor counter 23510
CSCCC(NC(=O)C1CCC(C)CC1)C(=O)NCCN1CCOCC1 (configuration not stated)	Autofluor counter 22383
C=CCn1c(SCC(N)=O)nnc1-c1ccccc1O	none
COCCCn1c(=N)c(C(=O)NCc2ccc3c(c2)OCO3)cc2c(=O)n3ccccc3nc21	Autofluor counter 22332
O=C(Nc1ccc(Oc2ccccc2)cc1)C1CCCN(c2ncccn2)C1 (configuration not stated)	Autofluor counter 21093
O=C(NCC(=O)N(c1ccccc1)C(C(=O)NC1CCCC1)c1ccncc1)c1cccs1 (configuration not stated)	none
CCCCN(C=O)c1c(CC)nc2c(OCc3ccc(S(C)(=O)=O)cc3)cccn12	none (no result: MazEF act, VHR inh abs)
CC(C)c1cc(Br)ccc1OCCN1C(=O)NC(C)(C)C1=O	none
CCN(CCCNC(=O)C1CCC(=O)N1Cc1ccc(C)cc1)c1cccc(C)c1 (configuration not stated)	none
Cc1[nH]c2ccccc2c1C1(O)C(=O)N(C(C)C)c2ccccc21 (configuration not stated)	Autofluor counter 23898
Nc1c(C(=O)NCc2ccco2)c2nc3ccccc3nc2n1CCN1CCOCC1	Autofluor counter 21216
C=CCN(c1ccc(C(=O)Nc2ccc(C)cc2)cc1)S(C)(=O)=O	none
Cc1ccc(C(=O)Nc2cccc(C(O)c3ccccc3)c2)cc1 (configuration not stated)	BoNT F protease inconclusive (no result: VHR inh abs)
CCOC(=O)CC(=O)CSc1nc(N)c(C#N)c(-c2ccc(Cl)cc2)c1C#N	Autofluor counter 16851
CCN(CC)C(=O)CSc1nc2c(sc(=S)n2-c2ccccc2OC)c(=O)n1-c1ccccc1	none
Cc1ccc(-c2nnc(SCC(=O)N(C)C)nc2-c2ccc(C)cc2)cc1	none
CC(=O)/C(N=Nc1cccc(C(F)(F)F)c1)=C(\C)O	none
CCc1nc(NCc2ccc3c(c2)OCO3)c2oc3ccccc3c2n1	Autofluor counter 23489, BoNT-A LC inh2 inconclusive
CCOc1ccc(N2CC(C(=O)Nc3cc(S(=O)(=O)N4CCCCC4)ccc3C)CC2=O)cc1 (configuration not stated)	none (no result: VHR inh abs)
CCN(CC)C(=O)c1csc([C@@H]2O[C@H](CO)[C@H](O)[C@H](O)[C@H]2O)n1	none (no result: MazEF act, VHR inh abs)
CCOC(=O)c1nnn(-c2nonc2N)c1CSc1ccccc1	Autofluor counter 22923
Cc1cc2c(c(C)c1CCO)C(=O)[C@H](C)C2	none (no result: VHR inh abs)
O=C(NC(c1ccc(-c2ccccc2)cc1)c1cnccn1)C1CCN(CCCOc2ccccc2)CC1 (configuration not stated)	none (no result: MazEF act, VHR inh abs)
Cc1ccc(CNC(=O)c2ccc(S(=O)(=O)N3CCCCC3)cc2)cc1	none (no result: VHR inh abs)
C=CCn1c(N)c(C(=O)NCc2cccnc2)sc1=S	none
COc1cc(NC(=O)Cn2c(-c3cncs3)nc3ccccc32)cc(OC)c1OC	Autofluor counter 21248, BoNT-A LC inh2 inconclusive
Cc1cc(C=C2C(=O)c3ccccc3C2=O)c(C)n1C	none
COc1cc(S(=O)(=O)NCc2cccnc2)ccc1F	Autofluor counter 21999
Cc1ccc(-c2cc3nc(C)cc(NCc4ccco4)n3n2)cc1	Autofluor counter 16495
CC(C)On1c(SC(C)C)nc2ccccc2c1=O	Autofluor counter 22943
CCC(NC(=O)c1ccccc1NC(=O)C(C)(C)C)C(=O)N1CC(C)OC(C)C1 (configuration not stated)	MazEF act 52 (no result: BoNT F protease, Autofluor counter, VHR inh abs, Anthrax LF prot, BoNT-A LC inh2)
COc1ccc(CN2CCOCCOCCOCCOCCOCC2)cc1	BoNT F protease inconclusive
O=C(c1cc(C2CC2)nn1-c1ccccc1)N1CCN(S(=O)(=O)c2cccc(F)c2)CC1	none (no result: VHR inh abs)
Cc1cc(C)nc(N2CCC(C(=O)Nc3cccc(C(F)(F)F)c3)CC2)n1	Autofluor counter 17064
CCC(=NCc1cc(OC)cc(OC)c1)c1c(O)n(C)c(=O)n(C)c1=O	Autofluor counter 24024, BoNT-A LC inh2 inconclusive
O=C(/C=C/c1ccccc1Cl)OCC(=O)N1CCc2ccccc21	none (no result: VHR inh abs)
CCOc1ccc(NC(=O)C(CC(=O)O)Cc2ccccc2)cc1 (configuration not stated)	none
Cc1cccc(N=Nc2c(O)[nH]c3ccc(Br)cc23)c1	none
CC1C/C(=N\NC(=S)NCc2ccccc2)CC(C)(C)C1 (configuration not stated)	Autofluor counter 22911, BoNT-A LC inh2 inconclusive
COc1ccc(CN(C)CC2CCCN(CCc3ccc(F)cc3)C2)c(OC)c1OC (configuration not stated)	BoNT F protease inconclusive, VHR inh abs 59.7
CC1=C(C)CC(C(=O)NCCc2ccccc2)C(C(=O)O)C1 (configuration not stated)	Autofluor counter 23755
